Bioassay records as filed in PubChem.
Sampled rows, rich in hits. Any-hit rate of the full collection: about 19%.
DT40 TDP1 no CPT: qHTS for Inhibitors of human tyrosyl-DNA phosphodiesterase 1 (TDP1): qHTS in cells in absence of CPT; DT40 Tdp1-/- hTDP1 cells, no CPT, ATP luminescence, 48 h; Potency, µM (top dose mostly 46.2 µM), inactives show at the top dose activity change, negative = growth inhibition, most hits filed as inhibitors; 15% of 420,000 active; note: nearly all actives have a fitted effect of over 55% in size
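Chicken DT40 Tdp1-/- cells complemented with human TDP1, screened without camptothecin (DMSO vehicle only), 400 cells/well. Compounds pin-transferred, cells incubated at 37 °C for at least 48 hr. Growth read as ATP-dependent luminescence (CellTiter-Glo, 30 min at RT).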
HT1080 IDH1KD tx: kills HT-1080 cells with IDH1 knockdown. HT-1080 IDH1 knockdown viability, ATP luminescence, 48 h. Potency, µM (titrated, usually from 46.1 µM), without a hit: top-dose activity, negative = toxicity, actives largely listed as cytotoxic. 2% of 360,000 active. AID 686971;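 note: 0% = DMSO wells and -100% = cell-free medium wells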
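HT-1080-IDH1KD cells (IDH1 knocked down), 750/well in RPMI with 5% FBS, treated with compound 48 h at 37 degrees C. Viability by CellTiter-Glo luminescence, normalised to DMSO and no-cell wells; concentration-response curves classed.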
KB-3-1 tox: KB-3-1 parental cell cytotoxicity; 1.4% of 400,000 active; Potency, µM (doses to about 46.1 µM), most hits filed as cytotoxic; KB-3-1 viability, CellTiter-Glo ATP luminescence, 72 h; AID 1347075; note: nearly all actives have a fitted effect of over 60% in size
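Cytotoxicity measured as CellTiter-Glo luminescence after 72 h at 37 C. Compound titrations were pinned onto drug-naive KB-3-1 parental adenocarcinoma cells grown in DMEM with 10% FBS, and normalized data fitted to concentration-response curves.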
DT40 TDP1 CPT: DT40-hTDP1 cell growth loss with CPT; AID 686979; chicken DT40 Tdp1-/-;hTDP1 cells + 20 nM CPT, ATP luminescence, 48 h; Potency, µM (highest dose often 46.2 µM), for inactives: at the highest dose activity change, negative = growth inhibition, actives largely listed as inhibitors; 12% of 420,000 active; note: nearly all actives have a fitted effect of over 55% in size
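Cell growth measured by CellTiter-Glo luminescence after a minimum 48 h, 37 C compound exposure with 20 nM CPT in Tdp1-knockout DT40 cells stably expressing hTDP1, seeded 400/well; qHTS titration format.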
KB-V1 MDR tox: KB-V1 MDR subline cytotoxicity; KB-V1 MDR cells viability, CellTiter-Glo, 72 h; Potency, µM (series often up to 46.1 µM), hits mostly cytotoxic; 3.4% of 400,000 active; AID 1347076; note: nearly all actives have a fitted effect of over 60% in size
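qHTS viability screen in drug-selected KB-V1 MDR cells: 72 h compound treatment at 37 degrees C, ATP luminescence end point.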
HT1080NT lethal: kills 2HG-producing HT-1080-NT fibrosarcoma cells; HT-1080-NT fibrosarcoma viability, CellTiter-Glo ATP luminescence, 48 h; Potency, µM (series often up to 46.1 µM), without a hit: at the top dose activity, negative = less viability, usual class: cytotoxic; AID 686970; 1.6% of 360,000 active;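 note: NT is the 2HG producing partner of a matched IDH1 knockdown line; 0% = DMSO-treated cells and -100% = media-only wells without cells; nearly all actives have a fitted effect of over 55% in size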
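Fibrosarcoma NT cells, 750 per well in 5% FBS RPMI, were exposed to compound for 48 hours. Viability: CellTiter-Glo luminescence.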
* = called active by the depositor; ! = not active in a repeat. Calls come from the whole dose curve; as a rule, active = well fitted curve in the direction sought with a large enough effect; inconclusive = small, poorly fitted or top-dose-only effect, or another doubt; inactive = no such curve, though single readings can be large; an effect the other way counts as inactive or inconclusive. Unless noted, % is set by controls: 0 for no effect and ±100 for the full control effect; potency is the fitted concentration of half-maximal effect.

`COc1ccc(-c2c(C#Cc3ccsc3)c3cc(-c4ccc(OC)c(F)c4)ccc3n2C)cc1` gave DT40 TDP1 no CPT inconclusive, HT1080 IDH1KD tx 7%, KB-3-1 tox inactive, DT40 TDP1 CPT inconclusive, KB-V1 MDR tox inactive and HT1080NT lethal 4%.
For CCCc1cc(=O)[nH]c(/N=C(/NC(=O)c2ccccc2)Nc2ccc3c(c2)OCCO3)n1 the results were DT40 TDP1 no CPT -24%, HT1080 IDH1KD tx 2%, KB-3-1 tox inactive, DT40 TDP1 CPT -23%, KB-V1 MDR tox inactive and HT1080NT lethal 11%.
`COc1ccc(CCC(=O)N2CCN(S(=O)(=O)c3ccc4ccccc4c3)CC2)cc1` gave DT40 TDP1 no CPT inconclusive, HT1080 IDH1KD tx -16%, KB-3-1 tox inactive, DT40 TDP1 CPT -4%, KB-V1 MDR tox inactive and HT1080NT lethal -12%.
For Cc1ccc(Cn2cc(/C=N/NC(=O)Cc3nnc(NC(=O)c4ccc(C)cc4)s3)c3ccccc32)cc1 the results were DT40 TDP1 no CPT 6.5µM*, HT1080 IDH1KD tx 5%, KB-3-1 tox inactive, DT40 TDP1 CPT 12µM*, KB-V1 MDR tox inactive and HT1080NT lethal 8%.
For Cc1ccccc1CN(C)C(=O)COC(=O)c1ccc2[nH]c(C)c(C)c2c1 the results were DT40 TDP1 no CPT inconclusive, HT1080 IDH1KD tx -1%, KB-3-1 tox inactive, DT40 TDP1 CPT 16µM*, KB-V1 MDR tox inconclusive and HT1080NT lethal 3%.
Screening CN1CCN(c2ccc(C(CC(N)=O)NC(=O)Cc3cccc4ccccc34)cc2[N+](=O)[O-])CC1 (stereo not given) returned DT40 TDP1 no CPT 4%, HT1080 IDH1KD tx -1%, KB-3-1 tox inactive, DT40 TDP1 CPT -28%, KB-V1 MDR tox inactive and HT1080NT lethal -3%.
`COc1ccc(OC)c(S(=O)(=O)NCc2ccccn2)c1` gave DT40 TDP1 no CPT -2%, HT1080 IDH1KD tx 5%, KB-3-1 tox inactive, DT40 TDP1 CPT -2%, KB-V1 MDR tox inactive and HT1080NT lethal -7%.
O=S(=O)(Nc1cc(C(F)(F)F)ccc1N1CCOCC1)c1ccc2ccccc2c1 was read as DT40 TDP1 no CPT inconclusive, HT1080 IDH1KD tx inconclusive, KB-3-1 tox inconclusive, DT40 TDP1 CPT 16µM*, KB-V1 MDR tox inconclusive and HT1080NT lethal inconclusive.
For CCOC(=O)c1sc(NC(=O)CSC(=S)N2CCN(C)CC2)nc1C the results were DT40 TDP1 no CPT 18µM*, HT1080 IDH1KD tx inconclusive, KB-3-1 tox inactive, DT40 TDP1 CPT 26µM*, KB-V1 MDR tox inactive and HT1080NT lethal inconclusive.
COc1ccc(OC)c2sc(N(CCN(C)C)C(=O)/C=C/c3cccs3)nc12 was read as DT40 TDP1 no CPT inconclusive, HT1080 IDH1KD tx 16µM*, KB-3-1 tox inconclusive, DT40 TDP1 CPT inconclusive, KB-V1 MDR tox inconclusive and HT1080NT lethal 18µM*.
COc1cc(OC)c(N(C)C(=O)c2c(C)oc3ncnc(N4CCCCC4)c23)cc1Cl was read as DT40 TDP1 no CPT 16µM*, KB-3-1 tox inactive, DT40 TDP1 CPT inconclusive and KB-V1 MDR tox inactive.
CC1=Nc2cc(C(=O)NCCc3ccc(Cl)cc3)ccc2Sc2c(C)ccc(C)c21 was read as KB-3-1 tox 2.6µM* and KB-V1 MDR tox 1.6µM*.
`CCn1cc(-c2cc(C(F)(F)F)n3nc(C(=O)O)cc3n2)c(C)n1` gave DT40 TDP1 no CPT -13%, HT1080 IDH1KD tx 9%, KB-3-1 tox inactive, DT40 TDP1 CPT 1%, KB-V1 MDR tox inactive and HT1080NT lethal 11%.
Screening COCC#Cc1cnc2c(c1)C(=O)N([C@H](C)CO)C[C@H](C)[C@@H](CN(C)S(=O)(=O)c1ccccc1)O2 returned DT40 TDP1 no CPT 0%, HT1080 IDH1KD tx 9%, KB-3-1 tox inactive, DT40 TDP1 CPT 11%, KB-V1 MDR tox inactive and HT1080NT lethal 9%.
For COC(=O)c1ccc2c(=O)n(CCCCCC(=O)N3CCN(c4cc(Cl)ccc4C)CC3)c(=O)[nH]c2c1 the results were DT40 TDP1 no CPT 5.8µM*, KB-3-1 tox inactive, DT40 TDP1 CPT 7.3µM* and KB-V1 MDR tox inactive.
CN1c2ccsc2/C(=N/Nc2ccccc2)CS1(=O)=O was read as DT40 TDP1 no CPT 1.3µM*, HT1080 IDH1KD tx inconclusive, KB-3-1 tox inactive, DT40 TDP1 CPT 4.1µM*, KB-V1 MDR tox inconclusive and HT1080NT lethal -23%.
For CCOC(=O)c1c(C)n(-c2ccc(F)cc2)c2ccc(O)cc12 the results were DT40 TDP1 no CPT -2%, HT1080 IDH1KD tx 1%, KB-3-1 tox inactive, DT40 TDP1 CPT 4%, KB-V1 MDR tox inactive and HT1080NT lethal -1%.
CCOc1cc2[nH]c(=O)n(CCCCC(=O)N3CCN(c4ccc(OC)cc4)CC3)c(=O)c2cc1OCC was read as DT40 TDP1 no CPT 9.2µM*, KB-3-1 tox inactive, DT40 TDP1 CPT 16µM* and KB-V1 MDR tox inactive.
Screening Cc1ccc([C@H]2C[C@@H](O)[C@H](n3cc(COC(=O)c4ccccc4)nn3)CN2Cc2cccs2)cc1 returned DT40 TDP1 no CPT inconclusive, HT1080 IDH1KD tx -3%, KB-3-1 tox inactive, DT40 TDP1 CPT inconclusive, KB-V1 MDR tox inconclusive and HT1080NT lethal -4%.
O=C(CCc1ccccc1Cl)Nc1cc(S(=O)(=O)N2CCOCC2)ccc1N1CCCC1 was read as DT40 TDP1 no CPT 18µM*, HT1080 IDH1KD tx -8%, KB-3-1 tox inactive, DT40 TDP1 CPT 15µM*, KB-V1 MDR tox inactive and HT1080NT lethal -10%.
Cc1ccc(N2CC(C(=O)NCCS(=O)(=O)N3CCN(c4ccccc4F)CC3)CC2=O)cc1 (stereo not given) was read as DT40 TDP1 no CPT inconclusive, HT1080 IDH1KD tx 8%, KB-3-1 tox inactive, DT40 TDP1 CPT 15µM*!, KB-V1 MDR tox inactive and HT1080NT lethal 13%.
Cc1ccc(SC(=O)c2c(C)noc2-c2cc(C)on2)cc1 was read as DT40 TDP1 no CPT 9.2µM*, HT1080 IDH1KD tx inconclusive, KB-3-1 tox inactive, DT40 TDP1 CPT 18µM*, KB-V1 MDR tox inactive and HT1080NT lethal -18%.
O=C(Nc1cc(Cl)ccc1-n1cncn1)c1ccc([N+](=O)[O-])s1 was read as DT40 TDP1 no CPT inconclusive, HT1080 IDH1KD tx -1%, KB-3-1 tox inconclusive, DT40 TDP1 CPT 7.3µM*, KB-V1 MDR tox inconclusive and HT1080NT lethal -21%.
